The list is not random: actives were taken first. Their share in the collection is about 3.1%.
p53null 32C tox: kills p53 null cells at the permissive temperature | 55,000 compounds, 0.62% hits | Potency, µM (top dose mostly 46.1 µM), for the others: at the top dose activity change, negative = cytotoxicity, most hits filed as cytotoxic | H1299-neo p53 null cells, ATP luminescence, 24 h, 32C;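 note: 0% = DMSO only and -100% = full killing by 100 µM tamoxifen; nearly all actives have a fitted effect of over 55% in size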
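Overnight 37C seeding (600 cells/well) of H1299-neo preceded a 24 hr, 32C exposure to compounds up to 46 uM. ATP levels, read by luminescence after 20 min at RT, indicated surviving cells.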
SKOV3 invasion: blocks SKOV3ip1 adhesion and invasion in omental model; SKOV3ip1-GFP adhesion/invasion on 3D omental model, fluorescence; Potency, µM (top dose mostly 45.8 µM), inactives show at the highest dose activity change, negative = inhibition, usual class: inhibitors; 46,000 compounds, 0.1% hits; AID 1963576;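 note: plate controls were DMSO wells for no effect and tomatine positive control wells for full effect; nearly all actives have a fitted effect of over 65% in size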
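qHTS, 4-pt dose (0.36-46 umol/L); SKOV3ip1-GFP, 1,200 cells/well, no FBS; primary omental fibroblast/mesothelial co-culture 48 h pre-grown; 2 h RT + 16 h 37 C; PBS wash, 4% PFA; GFP count 488/509 nm.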
pS6 MEF inh: inhibitors of mTORC1 signaling in Tsc2-/- p53-/- MEF cells | Tsc2-/- p53-/- MEF, phospho-rpS6 immunofluorescence/PI, 24 h | Potency, µM (doses to about 38.3 µM), for the others: at the highest dose activity change, negative = inhibition, usual class: inhibitors | 44,000 compounds, 0.78% hits;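 note: plate controls were DMSO for no effect and rapamycin for full effect; nearly all actives have a fitted effect of over 50% in size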
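Compounds act on Tsc2-/-, p53-/- fibroblasts carrying an empty vector for 24 h before fixation and dual staining for phospho-S6 and DNA (propidium iodide). Values are percentages of cells above a rapamycin-defined pS6/PI threshold.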
p53null 39C tox: kills p53 null cells at the nonpermissive temperature; Potency, µM (doses to about 46.1 µM), for the others: at the top dose activity, negative = cell killing, most hits filed as cytotoxic; 55,000 compounds, 0.97% hits; H1299 p53-null (neo) cells, 39C, ATPlite viability, 24 h;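 note: 0% = DMSO only and -100% = full killing by 100 µM tamoxifen; nearly all actives have a fitted effect of over 50% in size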
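Concentration-response (up to 46 uM) was run for 24 h at the nonpermissive 39C on H1299-p53A138V or H1299-neo cells. ATP content was measured with ATPlite luminescence. AC50 values were Hill-modeled after normalizing between DMSO and 100 uM tamoxifen killing.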
S16 F2sN tox: S16 Schwann cell cytotoxicity; S16 Pmp22-F2sN Schwann cells viability, CellTiter-Glo, 24 h; Potency, µM (series often up to 57.5 µM), for inactives: at the top dose activity change, negative = cytotoxicity, usual class: cytotoxic; 43,000 compounds, 0.48% hits; AID 1508642; note: nearly all actives have a fitted effect of over 65% in size
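Viability was measured by CellTiter-Glo luminescence (15 min, room temperature). This followed 24 h at 37 °C of compound exposure (23 nL pin transfer) in S16 Pmp22-F2sN Schwann cells, 500-1,000 per well.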
PMP22 txn prim: PMP22 gene transcription modulation; 43,000 compounds, 2% hits; S16 Pmp22-F2sN Schwann cells (luciferase reporters placed in the Pmp22 gene), FLuc/NLuc coincidence luminescence, 24 h; AID 1508649; Potency, µM (series often up to 57.5 µM), for the others: at the highest dose activity change, negative = inhibition, most hits filed as inhibitors; active = clear falling dose curves in both reporters; inconclusive = both reporters move, but less clearly or upward; inactive = either reporter flat; the % is the NLuc reporter signal
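S16(c9) Schwann cells with FLuc/NLuc coincidence reporter in the Pmp22 3' UTR; compounds pin-transferred, 24 h at 37C. Dual-luciferase read: FLuc first, then NLuc after Stop&Glo, each 10 min at room temperature.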
* hit, by the source's call. Unless noted, calls come from the whole dose curve; as a rule, active = well fitted curve in the direction sought with a large enough effect; inconclusive = small, poorly fitted or top-dose-only effect, or another doubt; inactive = no such curve, though single readings can be large; an effect the other way counts as inactive or inconclusive. Unless noted, % is set by controls: 0 for no effect and ±100 for the full control effect; potency is the fitted concentration of half-maximal effect.

For CCOc1ccc(-n2nc3ccc(NC(=O)c4ccc(-c5cccc(Cl)c5)o4)cc3n2)cc1 the results were p53null 32C tox -29.5%, SKOV3 invasion 15.0%, pS6 MEF inh 11.7µM*, p53null 39C tox inconclusive, S16 F2sN tox inconclusive and PMP22 txn prim inconclusive.
For CC(C)OCc1cc(CN2CCN(c3ccccc3)CC2)c(O)c2ncccc12 the results were p53null 32C tox inconclusive, SKOV3 invasion 6.3%, pS6 MEF inh inconclusive, p53null 39C tox 1.26µM*, S16 F2sN tox inconclusive and PMP22 txn prim 5.12µM*.
COc1ccc(/C=C/C(=O)Nc2ccc3nc(N4CCC(C)CC4)cc(C)c3c2)cc1 was read as p53null 32C tox 2.5%, SKOV3 invasion 5.7%, pS6 MEF inh -9.9%, p53null 39C tox 2.7%, S16 F2sN tox inconclusive and PMP22 txn prim -0.9%.
Screening Cc1cccc(C(=O)Nc2c(C(=O)NCc3ccc(Cl)cc3)sc3nc(C)cc(C)c23)c1 returned p53null 32C tox -19.7%, SKOV3 invasion -1.4%, pS6 MEF inh 13.1µM*, p53null 39C tox inconclusive, S16 F2sN tox inconclusive and PMP22 txn prim inconclusive.
For O=C(NCC1CN(c2ccc(N3CCOCC3=O)cc2)C(=O)O1)c1ccc(Cl)s1 (stereo unspecified) the results were SKOV3 invasion -13.5%.
CCCCN(C)CC(O)Cn1cc(/C=C/C(=O)c2ccc(C)cc2)c2ccccc21 (stereo unspecified) was read as p53null 32C tox 15.8µM*, SKOV3 invasion inconclusive, pS6 MEF inh inconclusive, p53null 39C tox 22.4µM*, S16 F2sN tox inconclusive and PMP22 txn prim inconclusive.
`CC1CCC(C(=O)N(c2cc(C#CC(C)(C)C)sc2C(=O)O)C2CCC(O)CC2)CC1` (stereo unspecified) gave SKOV3 invasion -3.0%.
For CC(C)OCCCN1C(=O)c2[nH]nc(-c3ccccc3O)c2C1c1ccc(OCc2ccccc2)cc1 (stereo unspecified) the results were p53null 32C tox 47.7%, SKOV3 invasion inconclusive, pS6 MEF inh inconclusive, p53null 39C tox 12.6µM*, S16 F2sN tox inconclusive and PMP22 txn prim inconclusive.
`COCCCNC(=O)c1ccc(Cn2c(SCc3ccc(F)cc3)nc3cccnc32)cc1` gave p53null 32C tox 10µM*, SKOV3 invasion inactive, pS6 MEF inh -6.5%, p53null 39C tox 12.6µM*, S16 F2sN tox -24.5% and PMP22 txn prim -10.0%.
N#Cc1c(C2CCNCC2)cc(-c2c(O)cccc2OCC2CC2)nc1N was read as SKOV3 invasion 14.6%.
O=C(NCCN1CCCCC1)c1ccc(Cn2c(SCc3ccc(F)cc3)nc3cccnc32)cc1 was read as p53null 32C tox 15.8µM*, SKOV3 invasion inconclusive, pS6 MEF inh -9.7%, p53null 39C tox inconclusive, S16 F2sN tox inconclusive and PMP22 txn prim -6.0%.
Screening CC(=O)C1=C(c2ccc(Cl)c(Cl)c2)N(C(C)=O)n2cnnc2S1 returned p53null 32C tox 12.1%, SKOV3 invasion inconclusive, pS6 MEF inh 14.7µM*, p53null 39C tox -22.5%, S16 F2sN tox inconclusive and PMP22 txn prim inconclusive.
`COc1ccccc1N1CCN(Cc2cc(COC(C)C)c3cccnc3c2O)CC1` gave p53null 32C tox 15.8µM*, SKOV3 invasion inconclusive, pS6 MEF inh 5.85µM*, p53null 39C tox 1.58µM*, S16 F2sN tox 7.08µM* and PMP22 txn prim 3.5µM*.
Nc1nc(Nc2ccc(S(N)(=O)=O)cc2)nn1C(=O)c1c(F)cccc1F was read as SKOV3 invasion 23.6%.
For O=C(Nc1ccccc1)Nc1ccc(-c2ccc(C(=O)[C@H]3CCC[C@H]3C(=O)O)cc2)cc1 the results were SKOV3 invasion -6.6%.
For O=C(C1CC1)N1CCc2cc(Br)cc(S(=O)(=O)Nc3ccc(F)c(F)c3)c21 the results were p53null 32C tox 25.1µM*, SKOV3 invasion 34.5%, pS6 MEF inh 0.0%, p53null 39C tox 12.6µM*, S16 F2sN tox inconclusive and PMP22 txn prim inconclusive.
For CCn1cc(-c2ccnc3[nH]c(-c4cccc(CN(C)C)c4)cc23)c(-c2ccc(NC(=O)N(C)C)cc2)n1 the results were SKOV3 invasion 1.4%.
O=C(C=Cc1ccc(CN(CCO)CCc2c[nH]c3ccccc23)cc1)NO was read as SKOV3 invasion -1.7%.
Screening O=C(c1ccc2c(c1)N(Cc1cccc(Cl)c1)C(=O)c1ccccc1S2=O)N1CCN(c2cccc(C(F)(F)F)c2)CC1 (stereo unspecified) returned p53null 32C tox 11.0%, SKOV3 invasion 7.9%, pS6 MEF inh -1.5%, p53null 39C tox 13.9%, S16 F2sN tox inconclusive and PMP22 txn prim 10.8µM*.
CN1CCN(c2ncc(-c3cc(Cl)cc(Cl)c3Cl)c(N)n2)CC1 was read as SKOV3 invasion 3.3%.
`COC(=O)Cc1c(C)nc2nc(-c3ccc(C)cc3)[nH]n2c1=O` gave p53null 32C tox 10µM*, SKOV3 invasion -6.3%, pS6 MEF inh -11.1%, p53null 39C tox inconclusive, S16 F2sN tox 0.2% and PMP22 txn prim -4.9%.
Cc1ccc(S(=O)(=O)Nc2cccc(-c3ccc(N4CCC(C)CC4)nn3)c2)s1 was read as p53null 32C tox 12.6µM*, SKOV3 invasion 0.9%, pS6 MEF inh inconclusive and p53null 39C tox 15.8µM*.
`CCOC(=O)N1CCN(Cc2nc3cc(NC(=O)c4ccccc4OC)ccc3n2C(C)C)CC1` gave p53null 32C tox -8.2%, SKOV3 invasion inconclusive, pS6 MEF inh -16.7%, p53null 39C tox inconclusive, S16 F2sN tox inconclusive and PMP22 txn prim inconclusive.
C[C@H](NC(=O)Cc1cc(F)cc(F)c1)C(=O)N[C@H](C(=O)OC(C)(C)C)c1ccccc1 was read as SKOV3 invasion 19.7%.
Cc1cc(Nc2ncnc3ccc(-c4ccc(CNCCS(C)(=O)=O)o4)cc23)ccc1Oc1ccn2ncnc2c1 was read as SKOV3 invasion 12.7%.
Screening CCCCN(C)CC(O)Cn1cc(/C=C/C(=O)c2ccc(Br)cc2)c2ccccc21 (stereo unspecified) returned p53null 32C tox inconclusive, SKOV3 invasion inconclusive, pS6 MEF inh inconclusive, p53null 39C tox 12.6µM*, S16 F2sN tox inconclusive and PMP22 txn prim inconclusive.
